The record followed here is the supplement of paper PMC6522484.

The structures appear in SMILES notation. ± gives the standard deviation of the averaged measurements.

In the test the test system is DLD1. The test can be described thus: TCF/Wnt firefly luciferase reporter signal relative to plate median (fraction of plate median); higher = higher Wnt reporter signal. As to conditions: 5 µM; treatment time 24 h; reporter: 7TFP. Summed up:
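On parallel plates, a Tecan F500 reader recorded either firefly luciferase or CellTiterGlo luminescence. The plates held colorectal cancer cells stably transduced with lentiviral TCF/Wnt firefly luciferase reporters (7TFP or TCF4/Wnt), seeded in 384-well format and treated 24 h later with library compounds at a final 5 µM for 24 h. Per-well signals were normalised to the plate median (webcellHTS2, additive, no log transformation), and two independent replicates were averaged.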
For the compound `CC(=O)OCC(=O)[C@@]1(O)CC[C@H]2[C@@H]3CCC4=CC(=O)C=C[C@]4(C)[C@H]3[C@@H](O)C[C@@]21C`, the “TCF/Wnt firefly luciferase reporter signal” value was found to be 1.08 ± 0.11.
As for `Cc1cccc(C(=O)O)c1O`, the figure is 0.869 ± 0.12; as for `COCCCOc1cc(C[C@@H](C[C@H](NC(=O)OC(C)(C)C)[C@@H]2C[C@@H](C(C)C)C(=O)O2)C(C)C)ccc1OC` [Borrelidin derivative (C30H49NO7)], 0.963 ± 0.12.
For the compound `CCCCCCCCCCCCC[N+](C)(C)Cc1ccccc1`, the “TCF/Wnt firefly luciferase reporter signal” value is 0.725 ± 0.15.
As for `CC(C)C[C@H](NC(=O)[C@@H]1CCCN1)C(=O)N1CCNC(=O)C1=O` [Prolyl-leucyl-diketopiperazine], the figure is 1.04 ± 0.13.
With `CS(C)(=O)=O`, the “TCF/Wnt firefly luciferase reporter signal” value turned out to be 1.26 ± 0.071.
Consider `CC(=O)Nc1cc2nc3ccccc3oc-2cc1=O` [N-Acetylquestiomycin A], for which the “TCF/Wnt firefly luciferase reporter signal” value came to 1.24 ± 0.12.
On to `NS(=O)(=O)c1cc2c(cc1Cl)NC(C(Cl)Cl)NS2(=O)=O` (stereo not given), for which the “TCF/Wnt firefly luciferase reporter signal” value is 1.11 ± 0.29.
Then `C=CC[C@@H]1/C=C(\C)C[C@H](C)C[C@H](OC)[C@H]2O[C@@](O)(C(=O)C(=O)N3CCCC[C@H]3C(=O)O[C@H](/C(C)=C/[C@@H]3CC[C@@H](O)[C@H](OC)C3)[C@H](C)[C@@H](O)CC1=O)[C@H](C)C[C@@H]2OC`, with 1.08 ± 0.042.
In the case of `CCCCC[C@H](CC(=O)NO)C(=O)N[C@H](C(=O)N1CCC[C@H]1CO)C(C)C`, the “TCF/Wnt firefly luciferase reporter signal” value stood at 1 ± 0.05.
As for `CC(C)c1nc(N(C)S(C)(=O)=O)nc(-c2ccc(F)cc2)c1/C=C/[C@@H](O)C[C@@H](O)CC(=O)O`, the figure is 0.984 ± 0.08.
As for `COc1ccc(-c2cc(=O)c3c(OC)c(OC)c(OC)c(OC)c3o2)cc1OC`, the “TCF/Wnt firefly luciferase reporter signal” value was found to be 0.951 ± 0.034.
Then `CC(C)(C)NC[C@H](O)COc1nsnc1N1CCOCC1`, with 0.971 ± 0.084.
As for `C=C1CCC(C2CC(=O)OC2=O)C(=O)CCC2C1CC2(C)C` (stereo not given), the figure is 1.01 ± 0.19; as for `C[C@@H]1C[C@H]2O[C@@H]2/C=C\C=C\C(=O)Cc2c(Cl)c(O)cc(O)c2C(=O)O1` [Radicicol], 0.898 ± 0.16; as for `Cc1ccc(Cl)c(Nc2ccccc2C(=O)O)c1Cl`, 1.04 ± 0.021.
As for `O=C1NS(=O)(=O)c2ccccc21`, the figure is 1.1 ± 0.042; as for `COc1cc2c(cc1OC)Cc1cc(OC)c(OC)cc1Cc1cc(OC)c(OC)cc1C2`, 1.1 ± 0.15.
As for `Clc1ccc(C(c2ccccc2Cl)C(Cl)Cl)cc1` (stereo not given), the “TCF/Wnt firefly luciferase reporter signal” value is 1.11 ± 0.021.
Regarding `COC[C@H]1O[C@@H](OC2OC[C@@H]3O[C@]4(O[C@H]3[C@H]2OC(=O)C(C)C)O[C@H](C)[C@@](O)(C(C)=O)[C@@H]2OCO[C@H]24)[C@@H](OC)[C@@H](O)[C@@H]1O[C@@H]1O[C@H](C)[C@H](OC)[C@H](O[C@H]2C[C@@]3(C)OC4(C[C@@H](O)[C@H](O[C@H]5C[C@@H](O)[C@H](OC(=O)c6c(C)c(Cl)c(O)c(Cl)c6OC)[C@@H](C)O5)[C@@H](C)O4)O[C@@H]3[C@@H](C)O2)[C@H]1O` (stereo not given in full) [Avilamycin A], the “TCF/Wnt firefly luciferase reporter signal” value stood at 1.03 ± 0.028.
Then `C[C@H](CCC(=O)O)[C@H]1CC[C@H]2[C@@H]3[C@H](O)C[C@@H]4C[C@H](O)CC[C@]4(C)[C@H]3C[C@H](O)[C@]12C`, with 1.02 ± 0.13; and `COc1cccc2c1C(=O)c1c(O)c3c(c(O)c1C2=O)CC(O)(C(C)O)CC3OC1CC(NC=O)C(O)C(C)O1` (stereo not given) [Baumycin C2], with 1.17 ± 0.12.
Then `COc1cc2nc(N3CCN(C(=O)C4CCCO4)CC3)nc(N)c2cc1OC` (stereo not given), with 1.14 ± 0.13; and `CC(=O)O[C@H]1CC[C@@]2(C)[C@H](CC[C@@H]3[C@@H]2CC[C@]2(C)[C@@H]4[C@H](C[C@@H]32)O[C@]2(CC[C@@H](C)CO2)[C@H]4C)C1`, with 0.836 ± 0.043; and `OC[C@H]1O[C@@H](Oc2ccc(O)cc2)[C@H](O)[C@@H](O)[C@@H]1O`, with 0.963 ± 0.095.
`CC(C(=O)O)c1ccc(-c2ccccc2)c(F)c1` (stereo not given): the “TCF/Wnt firefly luciferase reporter signal” value stood at 1.07 ± 0.014.
As for `CC1=CCCC(C)=CCC(C)(C)C=CC1` [HUMULENE (alpha)], the figure is 1.04.
As for `O=C1c2ccccc2C(=O)c2c(Cl)cccc21` [Chloro-Anthraquinone], the figure is 1.03 ± 0.16.
As for `OC1(c2ccc(Cl)c(C(F)(F)F)c2)CCN(CCCC(c2ccc(F)cc2)c2ccc(F)cc2)CC1`, the figure is 1.1 ± 0.21; as for `O=c1c(O)c(-c2ccccc2)oc2ccccc12`, 1.1 ± 0.16; as for `CCN(CC)CCNC(=O)c1cc(Cl)c(N)cc1OC`, 1.14 ± 0.05.
Turning to `CC1(C)OC(=O)NC1=O`, the “TCF/Wnt firefly luciferase reporter signal” value amounted to 1.08 ± 0.11.
As for `S=P(N1CC1)(N1CC1)N1CC1`, the figure is 0.975 ± 0.03; as for `CN[C@@H]1[C@H](O)[C@H](NC)[C@H]2O[C@@]3(O)C(=O)C[C@@H](C)O[C@H]3O[C@@H]2[C@H]1O`, 1.24 ± 0.18.
As for `COc1ccc(CN(CCN(C)C)c2ncccn2)cc1`, the figure is 0.9635 ± 0.00071; as for `NC(=O)c1cc[n+](CC2=C(C(=O)O)N3C(=O)[C@@H](NC(=O)[C@@H](c4ccccc4)S(=O)(=O)[O-])[C@H]3SC2)cc1`, 0.967 ± 0.17; as for `CC1(C)S[C@@H]2[C@H](NC(=O)[C@H](NC(=O)N3CCNC3=O)c3ccccc3)C(=O)N2[C@H]1C(=O)O`, 0.903 ± 0.0099.
On to `COc1ccccc1OCC(O)CN1CCN(CC(=O)Nc2c(C)cccc2C)CC1` (stereo not given), for which the “TCF/Wnt firefly luciferase reporter signal” value was 1.04 ± 0.028.
Then `COc1c2ccoc2nc2c(OC)c(OCC(O)C(C)(C)O)ccc12` (stereo not given), with 1.03 ± 0.047; and `Cc1c(NC(C)C)c(=O)n(-c2ccccc2)n1C`, with 0.95 ± 0.21.
